EWS-Fli block = EWS/Fli-driven NR0B1 reporter inhibitors, primary screen, A673 cells, NR0B1 luciferase, luminescence, MLPCN library; viability-normalised; inhibition, % at 12.6 µM; 350,000 compounds, 0.67% hits;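 active = mean inhibition of at least 50% after viability correction, with every replicate also passing that limit; inconclusive = mean reaches 50% but only one of two replicates passes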;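 also: firefly luciferase signal divided by Alamar Blue viability fluorescence both relative to DMSO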
PAX8 inh HTS = inhibitors of PAX8-driven TPO luciferase reporter, primary screen, RMG-I cells, single concentration | inhibition, % at 12.6 µM | 360,000 compounds, 1.2% hits | SteadyGlo, 24 h;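 active = mean replicate inhibition at least 60% with every replicate also reaching 60%; inconclusive = only one of the two criteria is met; inactive = mean below 60% and not all replicates reaching 60%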;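 also: luciferase light reporting Pax8 driven TPO promoter activity; plate controls were median of neutral control wells for no effect and mitoxantrone controls for full effect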
GSIS activator = GLuc luminescence reporter in INS-1E cells, primary screen for activators of glucose-dependent secretion of insulin; 370,000 compounds, 0.61% hits; AID 743287, 2014; INS-1E GLuc reporter insulin secretion, 2-3 h; activation, % at 16.6 µM;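 active = lowest replicate activation of at least 40%, so every replicate reaches that level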;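 also: 0% = median of neutral control wells and 100% = median of IBMX positive control wells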
Env fusion inh = inhibitors of HIV-1 Env-driven cell-cell fusion, primary screen, HeLa-JRFL effector, CEM21 target cells, luciferase; inhibition, % at 12.3 µM; 360,000 compounds, 1.1% hits;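 active = mean replicate inhibition score of at least 50 and every replicate individually at or above 50; inconclusive = only one of the two criteria met; inactive = mean below 50 and not all replicates reaching 50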;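 also: 0% = plate neutral controls and 100% = maraviroc near 300 nM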
Statin myotox sup = suppressors of statin myotoxicity in C2C12 myotubes, primary screen, cell-based, single point, plate reader; C2C12 myotubes + simvastatin, ATP luminescence, 48 h; scaled: DMSO 0, geranylgeraniol control 100; rescue of ATP level, % at 7.49 µM; 330,000 compounds, 0.78% hits; AID 602340, 2012;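 active = mean ATP rescue above about 67%, or every replicate alone reaching that limit, limit read from the data, passing the limit was not always enough; inconclusive = no clear call, values can overlap the other calls; inactive = mean under the limit and some replicate under it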;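 also: myotubes were challenged with 10 µM simvastatin during compound exposure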
miR-122 sensor = miR-122 Renilla sensor signal increase in Huh7, primary screen, miR-122 inhibitor project, cell-based, single point, plate reader | 340,000 compounds, 0.3% hits | Huh7 miR-122 Renilla luciferase sensor, 48 h; neutral wells = 0, positive control = 100 | activation (reporter increase), % at 12.5 µM;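 active = mean replicate activation score at least 90 and every replicate individually at or above 90; inconclusive = only one of the two criteria met; inactive = neither criterion met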;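 also: higher luciferase means less miR-122 activity so hits act as miR-122 inhibitors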
DNA binder FP = DNA binders by acridine orange displacement, dose response, counter-screen for EWS/Fli inhibitor project, biochemical, fluorescence polarization, cherry-pick | shares compounds with EWS-Fli block | salmon sperm DNA acridine orange fluorescence polarization | AC35, µM (titrated, usually from 68 µM), inactives show top-dose activity change, negative = DNA binding | 640 compounds, 2% hits;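 active = fitted curve reaches a 35% signal fall AC35 below twice the sample's top valid tested dose, actives reach about 48 µM in these data; inactive = the rest, including activity in the rising direction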;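 also: lower polarization ratio signals compound binding to DNA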
Starred values were filed as active, the others as inactive; ? = inconclusive; nt = no result shown; ! = repeats disagree; [ ] = dose if it differs, or a comment. Rows were chosen to be rich in hits. Some 3.1% of all compounds tested hit in one or more screens of this group.

SMILES | EWS-Fli block | PAX8 inh HTS | GSIS activator | Env fusion inh | Statin myotox sup | miR-122 sensor | DNA binder FP
Cc1ccc(-n2c(CSc3nc(C)cc(C)n3)n[nH]c2=S)cc1 | 6 | 12 | 0 | 3 | nt | -1 | nt
COc1ccc(NC(=O)Nc2ccc3c(c2)C(=O)N([C@@H](C)CO)C[C@@H](C)[C@@H](CN(C)C(=O)Nc2cccc4ccccc24)OCCCC[C@@H](C)O3)cc1 | -11 | -8 | 18 | -20[16.7 µM] | 0 | 3[16.7 µM] | nt
Cc1ccc(S(=O)(=O)N(C)C[C@H]2Oc3ncc(Br)cc3C(=O)N([C@@H](C)CO)C[C@H]2C)cc1 | -9 | -1 | 23 | 23[16.7 µM] | -3 | 0[16.7 µM] | nt
CCOC(=O)c1c(-c2ccc(C)cc2)csc1NC(=O)CCN1CCOCC1 | 81* | 13 | -17 | 23 | nt | 4 | -9%
N#CC1=C(N)Oc2cc(N)ccc2C1c1cccc(Br)c1 (stereo not drawn) | 62* | 64* | nt | -278 | -38 | 18 | 6%
O=C(NCCc1ccccc1)c1ccccc1NC(=O)C1CCCO1 (stereo not drawn) | 71* | -23 | 4 | -20 | nt | nt | -15%
CCNC(=O)C[C@@H]1CC[C@H]2[C@@H](COC[C@H](O)CN2C(=O)Nc2cccc(OC)c2)O1 | nt | nt | 4 | nt | 11 | -2[16.7 µM] | nt
Cc1ccc(C(=O)CN2C(=O)c3ccccc3S2(=O)=O)cc1 | 77* | 71* | 4 | 78* | nt | -3 | 3%
COc1ccccc1NC(=O)N1CCCCN2[C@H](CO)[C@@H](c3ccc(C#CC4CC4)cc3)[C@@H]2C1 | -4 | 15 | nt | nt | nt | nt | nt
COc1ccc(OC)c(-c2nnc3n2N=C(c2ccc(OC)c(OC4CCOC4)c2)CS3)c1 (stereo not drawn) | 59* | 97* | nt | -182 | -54 | 36 | -2%
Cc1noc(C)c1NC(=O)N(C)C[C@@H]1Oc2ccc(NC(=O)Nc3ccc(F)cc3)cc2CC(=O)N([C@H](C)CO)C[C@@H]1C | -4 | 5 | 15 | -2[16.7 µM] | 7 | 4[16.7 µM] | nt
CCN(CC)C(=O)CN1C(=O)C(=O)c2ccccc21 | 54* | 30 | -2 | 19 | nt | 4 | -9%
COc1ccc(NC(=O)NCCCN2CCN(c3ccccc3F)CC2)cc1 | 0 | -3 | -4 | 5 | 16 | -1 | nt
C[C@@H]1CN([C@H](C)CO)S(=O)(=O)c2ccc(C#CC(C)(C)O)cc2O[C@H]1CN(C)Cc1ccc(-c2ccccc2)cc1 | 58* | nt | -4 | 38[16.7 µM] | -97 | -16[16.7 µM] | -15%
COC(=O)C[C@@H]1CC[C@@H]2[C@H](COc3ccc(NC(=O)Nc4cccc(C#N)c4)cc3C(=O)N2C)O1 | 65* | -23 | 13 | nt | 4 | -18[16.7 µM] | 1%
CCn1c(C)cc(C(=O)CN2C(=O)c3ccccc3S2(=O)=O)c1C | 78* | 35 | 0 | 98* | -2 | nt | 3%
C[C@@H]1CN([C@@H](C)CO)S(=O)(=O)c2ccc(C#Cc3ccncc3)cc2O[C@H]1CN(C)S(=O)(=O)c1ccccc1 | 73* | nt | -54 | 8[16.7 µM] | -7 | -3[16.7 µM] | 6%
COc1ccc(NC(=O)N[C@H]2C=C[C@@H](CC(=O)NC3CCCCC3)O[C@H]2CO)cc1 | -3 | 1 | 7 | -7[16.7 µM] | 3 | nt | nt
C[C@H](CO)N1C[C@H](C)[C@H](CN(C)S(=O)(=O)c2ccccc2)Oc2ccc(NC(=O)Nc3ccc(C(F)(F)F)cc3)cc2C1=O | 1 | nt | -8 | 15[16.7 µM] | -52 | -13[16.7 µM] | nt
Cc1cccc(/C=C(\c2nc3ccccc3[nH]2)S(=O)(=O)c2ccccc2)c1 | 71* | 106* | -7 | -317 | 78* | -1 | 4%
Nc1ncnc2c1ncn2C1O[C@H](CO)[C@@H](O)[C@@H]1O (stereo partly drawn) | 9 | -7 | 0 | -2 | -11 | -10 | nt
Cc1cc(C(=O)CN2C(=O)c3ccccc3S2(=O)=O)c(C)n1C(C)C | 73* | 71* | 0 | 91* | 3 | nt | -6%
COc1ccc(C(C(=O)NC(C)(C)C)N(Cc2ccccc2)C(=O)CCC(=O)Nc2cc(C)on2)cc1 (stereo not drawn) | 9 | 11 | -17 | 0 | nt | nt | nt
CC(C)CNC(=O)CN(C1CCCCC1)S(C)(=O)=O | nt | nt | nt | -22 | -4 | -3 | nt
C[C@@H]1CN([C@@H](C)CO)C(=O)c2cccc(N(C)C)c2O[C@H]1CN(C)C(=O)NC1CCCCC1 | nt | -6 | -11 | -21[16.7 µM] | 17 | 7[16.7 µM] | nt
SMILES | EWS-Fli block | PAX8 inh HTS | GSIS activator | Env fusion inh | Statin myotox sup | miR-122 sensor | DNA binder FP
C[C@H]1CN([C@@H](C)CO)C(=O)c2cc(NC(=O)Cn3cnnn3)ccc2O[C@H]1CN(C)CC1CC1 | -13 | 15 | -27 | 12[16.7 µM] | -5 | 1[16.7 µM] | nt
CO[C@@H]1CN(C)C(=O)c2ccc(NS(=O)(=O)c3cn(C)cn3)cc2OC[C@@H](C)N(Cc2cccc(F)c2)C[C@H]1C | 3 | nt | -18 | nt | 4 | -4[16.7 µM] | nt
Nc1sc(-c2ccccc2)cc1-c1n[nH]c(=S)n1C1CCCCC1 | 59* | 13 | nt | -136 | nt | 7 | -13%
C[C@H]1CN([C@@H](C)CO)C(=O)c2cc(NS(=O)(=O)c3ccc(Cl)cc3)ccc2O[C@H]1CN(C)Cc1ccc(Cl)c(Cl)c1 | 61* | 81* | -11 | 16[16.7 µM] | 64 | -9[16.7 µM] | -18%
COc1cc(/C=N/NC(=O)c2ccc(N)cc2)ccc1OC(=O)c1cccc(C)c1 | nt | -14 | 0 | 2 | 6 | nt | nt
COc1ccccc1CNC(=O)C[C@@H]1CC[C@H]2[C@@H](COC[C@H](O)CN2C(=O)Nc2ccc(C(F)(F)F)cc2)O1 | 70* | 18 | -34 | nt | -16 | -20[16.7 µM] | 8%
O=c1c2ccccc2oc2cc(C#CC3(O)CCCCC3)ccc12 | 77* | 7 | nt | -161 | 14 | -5 | 6%
C[C@H](NC(=O)C[C@@H]1C[C@H]2c3cc(NC(=O)C4CCOCC4)ccc3O[C@H]2[C@@H](CO)O1)c1ccccc1 | -7 | -16 | 16 | 12[16.7 µM] | -5 | 13[16.7 µM] | nt
CNC[C@@H]1Oc2c(NS(=O)(=O)c3ccc(OC)cc3)cccc2C(=O)N([C@H](C)CO)C[C@@H]1C | nt | -12 | 16 | -4[16.7 µM] | -7 | 0[16.7 µM] | nt
C[C@H]1CN([C@@H](C)CO)C(=O)Cc2cc(NC(=O)CCC(F)(F)F)ccc2O[C@H]1CN(C)Cc1ccc(C(=O)Nc2ccccc2N)cc1 | 53* | 46 | 13 | -92[16.7 µM] | 41 | 20[16.7 µM] | 3%[56 µM]
C[C@@H]1CN([C@H](C)CO)C(=O)c2cc(NS(=O)(=O)c3ccc(Cl)cc3)ccc2O[C@@H]1CN(C)Cc1ccc(Cl)c(Cl)c1 | 53* | -3 | -9 | ? | -7 | -16[16.7 µM] | 0%

Bioassay records from PubChem.
